ELG1 DNA repair: blocks ELG1-dependent DNA repair in HEK293T cells; HEK293T ELG1-luciferase reporter, luminescence, 16 h; DNA damage induced by 5-fluorouridine; Potency, µM (titrated, usually from 46.1 µM), for the others: top-dose activity change, negative = inhibition, actives largely listed as inhibitors; 2.3% of 330,000 active; AID 504467; note: % is set by controls: 0 for no effect and ±100 for the full control effect; nearly all actives have a fitted effect of over 55% in size
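Reporter activity after DNA damage by 5-fluorouridine is monitored. Compound-treated cells incubate 16 hr at 37 °C, then ONE-Glo is added for 30 min before luminescence reading.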
KB-V1 cytotox: kills drug-selected multidrug resistant KB-V1 cells; KB-V1 MDR cells viability, CellTiter-Glo, 72 h; Potency, µM (titrated, usually from 46.1 µM), most hits filed as cytotoxic; 3.4% of 400,000 active; AID 1347076; note: % is set by controls: 0 for no effect and ±100 for the full control effect; nearly all actives have a fitted effect of over 60% in size
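Luminescent ATP read-out (CellTiter-Glo, 10 min) measures survival of drug-selected KB-V1 MDR cells after 72 h, 37 degrees C compound exposure. Medium: phenol-red-free DMEM, 10% FBS. Values from fitted concentration-response curves.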
KB-3-1 tox: KB-3-1 parental cell cytotoxicity; Potency, µM (series often up to 46.1 µM), most hits filed as cytotoxic; 1.4% of 400,000 active; AID 1347075; KB-3-1 viability, CellTiter-Glo ATP luminescence, 72 h; note: % is set by controls: 0 for no effect and ±100 for the full control effect; nearly all actives have a fitted effect of over 60% in size
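Using CellTiter-Glo luminescence, growth of non-resistant KB-3-1 adenocarcinoma cells is assessed 72 h after pin-tool compound addition at 37 °C. Normalized responses across the concentration series yield fitted curves.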
SW480 rereplic: induces DNA re-replication in SW480 colon adenocarcinoma cells. SW480 DNA re-replication, Hoechst DNA content imaging, 48 h. Potency, µM (series often up to 46.1 µM), for the others: at the highest dose re-replication activation, actives largely listed as activators. 1.8% of 340,000 active; note: % of control where 0% means no effect; nearly all actives have a fitted effect of over 55% in size
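First, 250 cells per well were seeded. Next, compound or vehicle (23 nL) was pinned in, plates sat 48 hr at 37 C. Finally Hoechst was added for 40 min before fluorescence scanning.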
MCF10A rerep: DNA re-replication induction in MCF 10a cells; 2.9% of 350,000 active; Potency, µM (top dose mostly 46.1 µM), without a hit: at the top dose activity, positive = re-replication, hits mostly activators; AID 624296; MCF 10A DNA re-replication, Hoechst nuclear intensity, 48 h; note: % of control where 0% means no effect; nearly all actives have a fitted effect of over 50% in size
* marks the source's active call; other numbers are inactive results; i = inactive; ? = inconclusive; . = no result shown. A selection: hits, their analogues and other compounds. The true share with any hit is near 8.1%. Calls come from the whole dose curve; as a rule, active = well fitted curve in the direction sought with a large enough effect; inconclusive = small, poorly fitted or top-dose-only effect, or another doubt; inactive = no such curve, though single readings can be large; an effect the other way counts as inactive or inconclusive. Potency is the fitted concentration of half-maximal effect.

SMILES	ELG1 DNA repair	KB-V1 cytotox	KB-3-1 tox	SW480 rereplic	MCF10A rerep
CC(C)(C)S(=O)(=O)/C(C#N)=C/c1cccn1S(=O)(=O)c1ccccc1	.	i	i	.	.
COc1ccc2nc(Nc3nc(CSc4nnnn4-c4ccccc4)cc(=O)[nH]3)nc(C)c2c1	-17%	16µM*	?	-3%	-1%
CC1CN(CCCCSc2ccc(Cl)cc2)CC(C)O1 (stereo not given)	1%	i	i	?	23µM*
CCOC(=O)c1cc2c(=O)n3cccc(C)c3nc2n(CCOC)c1=NC(C)=O	?	?	i	5.8µM*	3.7µM*
Cc1cc(=O)[nH]c2c1c(C)nn2C1CCCCC1	0%	i	i	8.2µM*	6.5µM*
Cc1ccc(Nc2nc(N)nc(CN3CCN(Cc4ccc5c(c4)OCO5)CC3)n2)c(C)c1	?	i	i	2%	6%
COc1ccc(CN(C)C(=O)c2ccccc2Sc2ccccc2C#N)c(OC)c1	-13%	?	i	81%	1%
Cc1cccc(CNC(=O)c2ccc3nc(Cc4ccccc4)oc3c2)c1	.	i	i	.	.
CCOC(=O)c1nnc(-c2ccccc2)nc1Sc1ccccc1Cl	0%	i	?	?	6.5µM*
Cc1ccc(OCC(=O)Nc2ccc3c(c2)nc2n3CCOC2)cc1	-4%	i	i	-11%	6%
CC(=O)Nc1ccc(-c2csc(NC(=O)Cc3cccc(F)c3)n2)cc1	18µM*	i	?	?	11%
O=C(c1ccc2c(c1)N(Cc1ccccc1F)C(=O)c1ccccc1S2=O)N1CCOCC1 (stereo not given)	.	i	i	.	.
CC(C)NC(=O)CN(Cc1ccc(F)cc1)C(=O)CCC(=O)Nc1nccs1	17%	i	?	-12%	-5%
Cn1cc(-c2coc3c(C(=O)Nc4ccccc4)cccc23)cn1	.	10µM*	i	.	.
CCOC(=O)c1cccc(Nc2ncnc3ccccc23)c1	-19%	12µM*	i	-3%	-1%
O=C(NCc1ccco1)c1ccc2c(c1)N(Cc1ccc(Cl)cc1)C(=O)c1ccccc1S2=O (stereo not given)	.	i	i	.	.
Nc1nc(N)c2sc3nc(C(F)(F)F)cc(C(F)(F)F)c3c2n1	?	18µM*	i	-3%	?
FC(F)(F)Oc1ccccc1C(c1nnnn1-c1ccc2c(c1)OCCO2)N1CCN(C/C=C/c2ccccc2)CC1 (stereo not given)	.	?	i	.	.
Cc1ccc(SCCNC(=S)Nc2ccc(C)c(C)c2)cc1	-20%	?	?	?	15µM*
CCn1cc(C(=O)NCC(OC)OC)c(=O)c2cc(S(=O)(=O)N(C)C3CCCCC3)ccc21	9.2µM*	?	i	-22%	2%
Nc1c(C(=O)NCCN2CCOCC2)c2nc3ccccc3nc2n1CCc1ccccc1F	?	i	i	-1%	4%
COCCn1c(=O)[nH]c2cc(C(=O)N3CCN(c4cccc(Cl)c4)CC3)ccc2c1=O	?	i	i	?	?
Cc1sc2nc(C3CC3)nc(SCC(=O)N3CCc4ccccc4C3)c2c1C	?	5.8µM*	i	3%	?
COC(=O)C1=C[C@@H](C(=O)OC)[C@@H]2C3=C(C(=O)[C@]2(C)NC(=O)c2ccccc2)[C@H](C)n2c(=O)n(-c4ccccc4)c(=O)n2[C@@H]3C1	.	i	i	0%	-10%
CCOC(=O)c1ccc(N2CCOCC2)c(NC(=O)c2c(-c3ccccc3)noc2C)c1	-12%	?	5.8µM*	21µM*	10µM*
COc1ccccc1NS(=O)(=O)c1cc(C(=O)N2CC(C)CC(C)C2)ccc1C (stereo not given)	-24%	2.3µM*	i	3%	-2%
Cc1nnc(SCC(=O)NNC(=O)c2ccc(F)cc2)n1Cc1ccccc1	12%	i	i	2%	1%

Screening data (PubChem BioAssay)
